Assay results reported in PubChem BioAssay (EPA / NIEHS).
The source holds several records for some structures; these can differ, active in one and inactive in another. Calls of active or inactive are those of the source. How the source made its calls: active means hit-call score of the fitted dose curve at least 0.9, where 1 is the maximum; inactive means score below 0.9.

Columns and labels:
[1] = read-out: Macrophage colony-stimulating factor (MCSF), CSF1 (gene 1435); test: BSK_hDFCGF_MCSF: BioMAP Diversity Plus: hDFCGF Assay for Macrophage colony-stimulating factor (MCSF) Biomarker Activity (AID 2283060); conditions: primary human foreskin fibroblasts; actives raise or lower the signal
How it was run: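 M-CSF levels read by ELISA at 24 h post-dosing in human skin fibroblasts. Parallel cultures stained with SRB assessed cytotoxicity at the same time point; response fitted in both directions against the DMSO baseline.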

[2] = BSK_hDFCGF_SRB: Viability Assessment in the BioMAP Diversity Plus: hDFCGF Assay (AID 2283061); conditions: primary human foreskin fibroblasts;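 further: cells exposed to compound for 24 h before the read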
How it was run: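 Viability was read as total protein: after 10% TCA fixation, wells were stained with 0.1% sulforhodamine B and read at 560 nm. Primary human foreskin fibroblasts were dosed for 24 h, with bidirectional fitting versus DMSO.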

[3] = read-out: TIMP metallopeptidase inhibitor 1 (TIMP1), TIMP1 (gene 7076); test: BSK_hDFCGF_TIMP1: BioMAP Diversity Plus: hDFCGF Assay for TIMP metallopeptidase inhibitor 1 (TIMP1) Biomarker Activity (AID 2283062); conditions: primary human foreskin fibroblasts; actives raise or lower the signal
How it was run: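 TIMP-1 measured by ELISA 24 h after chemical dosing of primary human skin fibroblasts, with gain or loss fitted relative to DMSO. Parallel SRB staining (560 nm) monitored overt cytotoxicity.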

[4] = read-out: Monokine induced gamma interferon (MIG), CXCL9 (gene 4283); test: BSK_hDFCGF_MIG: BioMAP Diversity Plus: hDFCGF Assay for Monokine induced gamma interferon (MIG) Biomarker Activity (AID 2283063); conditions: primary human foreskin fibroblasts; actives raise or lower the signal
How it was run: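 Human primary foreskin fibroblasts in the hDFCGF system, exposed to test chemical for 24 h; MIG measured by ELISA. Bidirectional curve fitting against DMSO negative control as activity baseline.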

[5] = read-out: Matrix Metallopeptidase 1 (MMP1), MMP1 (gene 4312); test: BSK_hDFCGF_MMP1: BioMAP Diversity Plus: hDFCGF Assay for Matrix Metallopeptidase 1 (MMP1) Biomarker Activity (AID 2283064); conditions: primary human foreskin fibroblasts; actives raise or lower the signal
How it was run: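 ELISA read-out of MMP1 from human foreskin fibroblasts (primary skin cells), 24 h post-dose. Gain or loss of signal was fitted bidirectionally versus DMSO negative control; cytotoxicity was checked by SRB in parallel cultures.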

[6] = read-out: Vascular cell adhesion molecule 1 (VCAM1), VCAM1 (gene 7412); test: BSK_hDFCGF_VCAM1: BioMAP Diversity Plus: hDFCGF Assay for Vascular cell adhesion molecule 1 (VCAM1) Biomarker Activity (AID 2283065); conditions: primary human foreskin fibroblasts; actives raise or lower the signal;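 on AC50: VCAM-1 protein level quantified by ELISA after 24 h chemical exposure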
How it was run: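 ELISA readout of VCAM-1 on human dermal fibroblast primary cultures, 24 h after chemical exposure. Gain or loss of signal fitted in both directions against DMSO baseline.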

[7] = read-out: Plasminogen activator inhibitor-1 (PAI1), SERPINE1 (gene 5054); test: BSK_hDFCGF_PAI1: BioMAP Diversity Plus: hDFCGF Assay for Plasminogen activator inhibitor-1 (PAI1) Biomarker Activity (AID 2283066); conditions: primary human foreskin fibroblasts; actives raise or lower the signal
How it was run: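 PAI-1 levels in human dermal foreskin fibroblasts were quantified by ELISA 24 h after dosing, with gain or loss analysed against DMSO. Overt cytotoxicity was checked by sulforhodamine B total-protein staining in parallel cultures.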

[8] = read-out: Intercellular Adhesion Molecule 1 (ICAM1), ICAM1 (gene 3383); test: BSK_KF3CT_ICAM1: BioMAP Diversity Plus: KF3CT Assay for Intercellular Adhesion Molecule 1 (ICAM1) Biomarker Activity (AID 2283067); conditions: primary human keratinocytes with fibroblasts; actives raise or lower the signal
How it was run: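 Cell-surface ICAM-1 was measured by ELISA 24 h after dosing primary human skin keratinocytes co-cultured with fibroblasts. Parallel SRB staining tracked overt cytotoxicity. Gain or loss of signal was fitted relative to DMSO.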

[9] = read-out: Interferon-gamma inducible Protein 10 (IP10), CXCL10 (gene 3627); test: BSK_KF3CT_IP10: BioMAP Diversity Plus: KF3CT Assay for Interferon-gamma inducible Protein 10 (IP10) Biomarker Activity (AID 2283068); conditions: primary human keratinocytes with fibroblasts; actives raise or lower the signal
How it was run: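 Signal is secreted/surface IP-10 by ELISA in a human primary skin co-culture of keratinocytes and foreskin fibroblasts, taken 24 h post-dosing; DMSO served as negative control.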

[10] = BSK_KF3CT_SRB: Viability Assessment in the BioMAP Diversity Plus: KF3CT Assay (AID 2283069); conditions: primary human keratinocytes with fibroblasts;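 further: read 24 h after compound addition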
How it was run: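 SRB read-out at 560 nm (0.1% stain, TCA-fixed cells) gauges overt cytotoxicity in a human skin keratinocyte–fibroblast co-culture 24 h post-dosing. Signal change was fitted bidirectionally relative to DMSO control.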

[11] = read-out: TIMP metallopeptidase inhibitor 2 (TIMP2), TIMP2 (gene 7077); test: BSK_KF3CT_TIMP2: BioMAP Diversity Plus: KF3CT Assay for TIMP metallopeptidase inhibitor 2 (TIMP2) Biomarker Activity (AID 2283071); conditions: primary human keratinocytes with fibroblasts; actives raise or lower the signal
How it was run: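 TIMP-2 measured by ELISA at 24 h in human keratinocyte/fibroblast primary co-cultures exposed to chemicals. Both increases and decreases were fitted against DMSO. Parallel cultures were stained with SRB for total protein as an overt-cytotoxicity check.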

[12] = read-out: C-C motif chemokine 2 (Homo sapiens) (UniProt P13500); test: BSK_KF3CT_MCP1: BioMAP Diversity Plus: KF3CT Assay for Monocyte Chemoattractant Protein 1 (MCP1/CCL2) Biomarker Activity (AID 2283073); conditions: primary human keratinocytes with fibroblasts; actives raise or lower the signal
How it was run: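 ELISA read-out of MCP-1, 24 h post-dose, in primary human skin keratinocytes co-cultured with fibroblasts. Parallel SRB staining monitors cytotoxicity; changes fitted both directions relative to DMSO.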

[13] = read-out: Matrix Metallopeptidase 9 (MMP9), MMP9 (gene 4318); test: BSK_KF3CT_MMP9: BioMAP Diversity Plus: KF3CT Assay for Matrix Metallopeptidase 9 (MMP9) Biomarker Activity (AID 2283074); conditions: primary human keratinocytes with fibroblasts; actives raise or lower the signal;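 on AC50: MMP9 protein level quantified by ELISA in the co-culture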
How it was run: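 ELISA read-out of MMP-9 at 24 h post-dosing in a co-culture of human skin keratinocytes and foreskin fibroblasts. Gain or loss of signal was fitted in both directions against DMSO.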

[14] = read-out: urokinase plasminogen activator (uPA), PLAU (gene 5328); test: BSK_KF3CT_uPA: BioMAP Diversity Plus: KF3CT Assay for urokinase plasminogen activator (uPA) Biomarker Activity (AID 2283075); conditions: primary human keratinocytes with fibroblasts; actives raise or lower the signal
How it was run: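 Skin co-culture (keratinocytes + foreskin fibroblasts), human primary; 24 h post-dose; uPA by ELISA; gain/loss fit vs DMSO baseline.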

CD40, CD40 (gene 958) = test: BSK_LPS_CD40: BioMAP Diversity Plus: LPS Assay for CD40 Biomarker Activity (AID 2283076); conditions: primary human HUVEC with PBMC; actives raise or lower the signal
How it was run: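 In the LPS system of human endothelial cells with peripheral blood mononuclear cells, CD40 levels were read by ELISA 24 h post-treatment. Signal changes in either direction were fitted against the DMSO baseline, with parallel SRB protein staining.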

[15] = read-out: E-selectin (Homo sapiens) (UniProt P16581); test: BSK_LPS_Eselectin: BioMAP Diversity Plus: LPS Assay for Eselectin Biomarker Activity (AID 2283077); conditions: primary human HUVEC with PBMC; actives raise or lower the signal
How it was run: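 E-selectin ELISA on LPS-stimulated endothelial cell/PBMC co-cultures, read 24 h post-treatment; gains and losses fitted against DMSO. Parallel SRB staining (0.1% SRB after 10% TCA fixation, 560 nm) flags overt cytotoxicity.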

[16] = read-out: Interleukin-8 (IL8), CXCL8 (gene 3576); test: BSK_LPS_IL8: BioMAP Diversity Plus: LPS Assay for Interleukin-8 (IL8) Biomarker Activity (AID 2283078); conditions: primary human HUVEC with PBMC; actives raise or lower the signal
How it was run: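 ELISA read-out of IL-8 after 24 h chemical treatment of LPS-activated endothelial/PBMC human primary co-cultures. Changes either up or down relative to DMSO; overt cytotoxicity checked by sulforhodamine B staining in parallel wells.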

[17] = BSK_LPS_SRB: Viability Assessment in the BioMAP Diversity Plus: LPS Assay (AID 2283079); conditions: primary human HUVEC with PBMC;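 further: total protein by sulforhodamine B absorbance as a cytotoxicity measure; measured one day after compound addition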
How it was run: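 SRB viability endpoint: cells fixed with 10% TCA, stained with 0.1% SRB, read at 560 nm, 24 h post-dose. HUVEC/PBMC co-culture; signal change in either direction scored relative to DMSO.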

[18] = read-out: Interleukin-1 alpha (IL1a), IL1A (gene 3552); test: BSK_KF3CT_IL1a: BioMAP Diversity Plus: KF3CT Assay for Interleukin-1 alpha (IL1a) Biomarker Activity (AID 2283070); conditions: primary human keratinocytes with fibroblasts; actives raise or lower the signal
How it was run: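 Primary skin co-culture (keratinocytes, foreskin fibroblasts), 24 h exposure; ELISA for IL-1a; bidirectional curve fit vs DMSO.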

[19] = read-out: Transforming growth factor beta 1 (TGFb1), TGFB1 (gene 7040); test: BSK_KF3CT_TGFb1: BioMAP Diversity Plus: KF3CT Assay for Transforming growth factor beta 1 (TGFb1) Biomarker Activity (AID 2283072); conditions: primary human keratinocytes with fibroblasts; actives raise or lower the signal
How it was run: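 ELISA quantifies TGF-b1 at 24 h post-dose in a primary human skin co-culture of keratinocytes and fibroblasts, with gain or loss judged against DMSO. Parallel SRB total-protein staining flags overt cytotoxicity.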

Measured: AC50

Chain of E-selectin (Homo sapiens) (P16581 whole entry, looked up): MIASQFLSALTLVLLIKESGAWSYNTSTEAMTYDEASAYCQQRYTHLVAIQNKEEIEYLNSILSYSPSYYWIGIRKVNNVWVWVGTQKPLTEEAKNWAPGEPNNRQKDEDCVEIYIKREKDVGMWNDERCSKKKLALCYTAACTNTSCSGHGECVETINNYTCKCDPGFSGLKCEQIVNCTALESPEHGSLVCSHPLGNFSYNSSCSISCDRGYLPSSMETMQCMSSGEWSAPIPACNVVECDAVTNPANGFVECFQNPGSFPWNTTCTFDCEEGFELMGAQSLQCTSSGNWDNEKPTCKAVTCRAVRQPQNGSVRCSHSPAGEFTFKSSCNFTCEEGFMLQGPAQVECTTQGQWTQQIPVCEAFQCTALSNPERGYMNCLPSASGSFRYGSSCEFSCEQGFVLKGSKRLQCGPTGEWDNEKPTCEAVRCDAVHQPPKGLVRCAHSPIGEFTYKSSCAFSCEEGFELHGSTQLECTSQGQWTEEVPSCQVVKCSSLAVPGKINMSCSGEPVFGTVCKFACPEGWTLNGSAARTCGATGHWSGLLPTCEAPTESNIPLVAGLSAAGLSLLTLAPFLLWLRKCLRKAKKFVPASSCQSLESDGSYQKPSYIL

O=C(O)C(F)(F)C(F)(F)C(F)(F)F
inactive: [1] | [2] | [3] | [4] | [5] | [6] | [7] | [8] | [9] | [10] | [11] | [12] | [13] | [14] | CD40, CD40 (gene 958) | [15] | [16] | [17]

CC(=O)Nc1ccc(N=Nc2cc(C)ccc2O)cc1
active: [1] 30.8 µM | [4] 33.8 µM | [5] 31 µM | [6] 30.2 µM | [8] 20 µM | [9] 34 µM | [18] 20 µM
inactive: [2] | [3] | [7] | [10] | [11] | [19] | [12] | [13] | [14] | CD40, CD40 (gene 958) | [15] | [16] | [17]

O=C(CC(=O)C(F)(F)C(F)(F)F)C(F)(F)F
inactive: [1] | [2] | [3] | [4] | [5] | [6] | [7] | [8] | [9] | [10] | [18] | [11] | [12] | [13] | [14] | CD40, CD40 (gene 958) | [15] | [16] | [17]

O=C(O)C(F)(F)C(F)(F)C(F)F
inactive: [1] | [2] | [3] | [4] | [5] | [6] | [7] | [8] | [9] | [10] | [11] | [12] | [13] | [14] | CD40, CD40 (gene 958) | [15] | [16] | [17]

C#C[C@]1(O)CC[C@H]2[C@@H]3CCc4cc(OC)ccc4[C@H]3CC[C@@]21C
active: [7] 0.016 µM | [11] 5.41 µM | [19] 2.14 µM | [13] 7.71 µM | [14] 9.89 µM | CD40, CD40 (gene 958) 20 µM
inactive: [1] | [2] | [3] | [4] | [5] | [6] | [8] | [9] | [10] | [12] | [15] | [17]

FC(F)(F)C(F)(F)C(F)(F)C(F)(F)C(F)(F)C(F)(F)C(F)(F)I
inactive: [1] | [2] | [3] | [4] | [5] | [6] | [7] | [8] | [9] | [10] | [18] | [11] | [12] | [13] | [14] | CD40, CD40 (gene 958) | [15] | [16] | [17]
active: [13] 0.244 µM
